Source: ChEMBL document CHEMBL1961873, “Compounds: GSK PKIS; Assays: Nanosyn kinase panel” (2012)

molecular target: T1, Homeodomain-interacting protein kinase 4 (Homo sapiens) (UniProt Q8NE63); settings: at 0.1 µM
T1 sequence (whole entry): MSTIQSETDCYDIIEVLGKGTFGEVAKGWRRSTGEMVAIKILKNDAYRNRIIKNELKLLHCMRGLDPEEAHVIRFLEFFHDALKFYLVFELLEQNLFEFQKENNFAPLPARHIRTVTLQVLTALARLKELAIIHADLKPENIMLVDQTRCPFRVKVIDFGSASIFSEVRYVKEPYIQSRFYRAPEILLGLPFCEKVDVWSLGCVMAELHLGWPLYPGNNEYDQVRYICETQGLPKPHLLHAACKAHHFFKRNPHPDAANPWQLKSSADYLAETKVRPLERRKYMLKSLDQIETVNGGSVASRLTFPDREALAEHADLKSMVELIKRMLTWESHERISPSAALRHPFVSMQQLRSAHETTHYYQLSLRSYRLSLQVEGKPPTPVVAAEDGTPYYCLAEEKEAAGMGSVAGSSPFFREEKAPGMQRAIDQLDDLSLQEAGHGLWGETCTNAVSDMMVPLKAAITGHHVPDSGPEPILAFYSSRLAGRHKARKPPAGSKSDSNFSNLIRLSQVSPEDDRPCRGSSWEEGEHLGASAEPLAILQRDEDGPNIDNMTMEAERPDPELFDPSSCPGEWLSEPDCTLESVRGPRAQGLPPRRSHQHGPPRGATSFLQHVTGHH
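Note: reported as mean inhibition, part of the GSK PKIS dataset.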

Going from `CS(=O)(=O)CCNCc1cc(-c2cc3c(Nc4ccc(OCc5cccc(F)c5)c(Cl)c4)ncnc3s2)cs1` to `CS(=O)(=O)CCNCc1ccc(-c2ccc3ncnc(Nc4ccc(OCc5ccccc5)c(Br)c4)c3c2)o1`, the inhibition rises from -0.67% to 0.44%.

Compared with `CCC(=O)Nc1ccc(C)c(-c2ccc(C(=O)NCC3CC3)cc2)c1`, `Cc1ccc(C(=O)NC2CCC2)cc1-c1ccc(C(=O)NCC2CC2)cc1` is lower in inhibition: 0.11% for the first, -0.06% for the second.

First: COc1cc(Nc2ncc3c(C)nc(-c4cccc(C(F)(F)F)c4)n3n2)cc(OC)c1OC
Second: COc1cc2ncn(-c3cc(OCc4cccs4)c(C(N)=O)s3)c2cc1OC
The inhibition of the first is lower: 1.83% for the first, 20.2% for the second.

Compared with `Fc1ccc(-c2nc3n(c2-c2ccncc2)CCS3)cc1`, `NC(=O)c1cc(-c2ccncc2)cc(-c2ccccc2)c1N` is higher in inhibition: 0.39% for the first, 1.54% for the second.

Going from `CCc1nccc2c1nc(-c1nonc1N)n2CC` to `Clc1ccc(CNc2nccc(-c3cnn4ncccc34)n2)cc1`, the inhibition rises from 0.62% to 11.9%.

Compared with `CN(C)c1ccc2c(c1)/C(=C/Nc1ccc(S(N)(=O)=O)cc1)C(=O)N2`, `C/C(Nc1ccc(S(N)(=O)=O)cc1)=C1/C(=O)Nc2ccccc21` is higher in inhibition: -0.09% for the first, 0.16% for the second.

First: Cc1nnc(-c2ccc(C)c(-c3ccc(C(=O)NCc4ccc(Cl)cc4)cc3)c2)o1
Second: CCS(=O)(=O)c1ccc(OC)c(Nc2ncc(-c3cccc(-c4ccccc4F)c3)o2)c1
The inhibition of the first is lower: -0.69% for the first, 3.89% for the second.

First: c1ccc(-c2n[nH]cc2-c2ccnc(-c3ccc(OCCN4CCOCC4)cc3)c2)nc1
Second: O=C1Nc2ccccc2/C1=C/Nc1ccc(-n2cncn2)cc1
The inhibition of the first is higher: 3.43% for the first, 0.86% for the second.

`CCc1cccc(CC)c1/C=C/c1cncc(C(=O)NC)c1` gave an inhibition of 1.04%.
